Laboratory results published in the supplement of paper PMC10849652.
Of roughly 7,900 targets only a part is listed; those with a hit were picked by preference. About 0.6% of all pairs of compound and target were hits.

Compound: CCN(CCCOc1ccc2c(Nc3cc(CC(=O)Nc4cccc(F)c4)[nH]n3)ncnc2c1)CCOP(=O)(O)O [barasertib]
Assay: log2 fold change, soluble protein after heating vs DMSO (PISA); higher = thermal stabilisation; K562 cells, 10 uM, 30 min; active = over 0.2 and 3.5 SD of the protein, either way, in both replicates (recomputed)
Outline: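 K562 cells at 2×10^6 cells/mL were treated with 10 μM compound for 30 min. Aliquots were heated for 3 min across 48°C-58°C, pooled, and extracted in PBS with 0.5% NP-40 at 4°C; soluble protein was the supernatant after 21,000xg for 90 min. Soluble protein was quantified by TMTpro 16plex LC-MS/MS with channel sums equalised, and reported as log2 fold change in thermal stability against DMSO controls, with values from duplicates.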

Chain of UniProt Q9Y5K5 (Q9Y5K5 whole entry, looked up): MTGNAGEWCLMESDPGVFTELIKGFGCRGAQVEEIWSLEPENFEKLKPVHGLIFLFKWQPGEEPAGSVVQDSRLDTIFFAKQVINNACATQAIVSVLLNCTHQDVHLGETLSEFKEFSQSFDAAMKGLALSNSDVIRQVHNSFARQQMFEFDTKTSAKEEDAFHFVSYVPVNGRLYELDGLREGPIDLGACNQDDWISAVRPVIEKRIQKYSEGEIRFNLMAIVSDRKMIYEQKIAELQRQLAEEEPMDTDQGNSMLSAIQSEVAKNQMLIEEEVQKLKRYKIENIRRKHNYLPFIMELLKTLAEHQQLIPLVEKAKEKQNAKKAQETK
Chain of UniProt P49815 (P49815 whole entry, looked up): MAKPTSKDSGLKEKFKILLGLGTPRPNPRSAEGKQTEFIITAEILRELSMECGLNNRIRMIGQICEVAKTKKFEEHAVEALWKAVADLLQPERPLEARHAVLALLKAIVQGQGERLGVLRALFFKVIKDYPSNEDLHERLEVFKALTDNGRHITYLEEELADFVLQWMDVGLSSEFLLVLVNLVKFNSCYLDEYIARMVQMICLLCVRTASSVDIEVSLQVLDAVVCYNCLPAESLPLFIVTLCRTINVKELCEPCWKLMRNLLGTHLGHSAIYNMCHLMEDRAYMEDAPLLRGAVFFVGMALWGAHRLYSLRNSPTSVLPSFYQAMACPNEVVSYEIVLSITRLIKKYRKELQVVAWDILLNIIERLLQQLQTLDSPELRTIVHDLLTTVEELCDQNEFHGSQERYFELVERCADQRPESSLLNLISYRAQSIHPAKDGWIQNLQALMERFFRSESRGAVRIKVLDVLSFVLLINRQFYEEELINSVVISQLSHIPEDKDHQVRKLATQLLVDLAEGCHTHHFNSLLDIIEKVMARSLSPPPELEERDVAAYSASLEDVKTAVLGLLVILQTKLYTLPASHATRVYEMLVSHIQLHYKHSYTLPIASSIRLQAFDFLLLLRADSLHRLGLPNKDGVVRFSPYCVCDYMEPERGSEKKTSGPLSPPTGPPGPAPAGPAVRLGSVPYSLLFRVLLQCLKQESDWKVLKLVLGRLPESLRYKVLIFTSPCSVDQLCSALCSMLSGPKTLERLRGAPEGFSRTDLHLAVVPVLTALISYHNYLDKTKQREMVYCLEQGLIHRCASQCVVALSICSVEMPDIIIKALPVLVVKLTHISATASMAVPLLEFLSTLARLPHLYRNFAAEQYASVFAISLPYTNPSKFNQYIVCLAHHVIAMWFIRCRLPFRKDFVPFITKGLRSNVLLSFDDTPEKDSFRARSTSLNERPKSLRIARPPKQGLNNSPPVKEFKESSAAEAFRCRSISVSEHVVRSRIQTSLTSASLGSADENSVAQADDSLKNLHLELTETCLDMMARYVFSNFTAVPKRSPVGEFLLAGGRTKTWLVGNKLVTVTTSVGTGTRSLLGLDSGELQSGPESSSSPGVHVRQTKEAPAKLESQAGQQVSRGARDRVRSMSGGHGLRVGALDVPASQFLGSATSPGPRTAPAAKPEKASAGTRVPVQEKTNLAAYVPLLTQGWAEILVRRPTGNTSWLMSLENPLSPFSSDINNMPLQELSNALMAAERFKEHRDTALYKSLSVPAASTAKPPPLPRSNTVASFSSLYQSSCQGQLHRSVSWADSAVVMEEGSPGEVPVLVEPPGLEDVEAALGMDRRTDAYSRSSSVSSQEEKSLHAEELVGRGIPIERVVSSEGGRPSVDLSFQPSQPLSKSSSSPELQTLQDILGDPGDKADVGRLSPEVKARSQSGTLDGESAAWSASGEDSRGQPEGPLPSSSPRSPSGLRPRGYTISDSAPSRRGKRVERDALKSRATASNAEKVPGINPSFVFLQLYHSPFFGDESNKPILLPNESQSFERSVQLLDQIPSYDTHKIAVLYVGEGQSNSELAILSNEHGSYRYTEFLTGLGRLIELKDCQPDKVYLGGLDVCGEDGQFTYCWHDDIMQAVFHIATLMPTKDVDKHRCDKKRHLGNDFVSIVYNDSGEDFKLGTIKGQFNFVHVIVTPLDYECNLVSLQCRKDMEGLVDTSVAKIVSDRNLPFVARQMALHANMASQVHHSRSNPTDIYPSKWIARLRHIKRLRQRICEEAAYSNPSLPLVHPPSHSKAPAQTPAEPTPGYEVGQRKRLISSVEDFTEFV
Chain of UniProt Q9UBK9 (Q9UBK9 whole entry, looked up): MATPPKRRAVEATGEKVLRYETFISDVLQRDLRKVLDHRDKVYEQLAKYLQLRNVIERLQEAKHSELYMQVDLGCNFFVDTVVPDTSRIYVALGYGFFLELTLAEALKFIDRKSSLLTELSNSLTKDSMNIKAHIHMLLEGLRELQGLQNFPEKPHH
Chain of UniProt Q9NUM4 (Q9NUM4 whole entry, looked up): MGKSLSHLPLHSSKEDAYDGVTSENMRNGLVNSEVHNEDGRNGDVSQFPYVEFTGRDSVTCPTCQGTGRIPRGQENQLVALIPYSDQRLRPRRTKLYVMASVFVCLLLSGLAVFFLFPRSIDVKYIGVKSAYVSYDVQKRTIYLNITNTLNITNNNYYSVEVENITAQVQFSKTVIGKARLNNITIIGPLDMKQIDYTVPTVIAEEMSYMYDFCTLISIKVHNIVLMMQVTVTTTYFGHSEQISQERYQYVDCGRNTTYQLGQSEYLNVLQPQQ
Chain of UniProt Q9H267 (Q9H267 whole entry, looked up): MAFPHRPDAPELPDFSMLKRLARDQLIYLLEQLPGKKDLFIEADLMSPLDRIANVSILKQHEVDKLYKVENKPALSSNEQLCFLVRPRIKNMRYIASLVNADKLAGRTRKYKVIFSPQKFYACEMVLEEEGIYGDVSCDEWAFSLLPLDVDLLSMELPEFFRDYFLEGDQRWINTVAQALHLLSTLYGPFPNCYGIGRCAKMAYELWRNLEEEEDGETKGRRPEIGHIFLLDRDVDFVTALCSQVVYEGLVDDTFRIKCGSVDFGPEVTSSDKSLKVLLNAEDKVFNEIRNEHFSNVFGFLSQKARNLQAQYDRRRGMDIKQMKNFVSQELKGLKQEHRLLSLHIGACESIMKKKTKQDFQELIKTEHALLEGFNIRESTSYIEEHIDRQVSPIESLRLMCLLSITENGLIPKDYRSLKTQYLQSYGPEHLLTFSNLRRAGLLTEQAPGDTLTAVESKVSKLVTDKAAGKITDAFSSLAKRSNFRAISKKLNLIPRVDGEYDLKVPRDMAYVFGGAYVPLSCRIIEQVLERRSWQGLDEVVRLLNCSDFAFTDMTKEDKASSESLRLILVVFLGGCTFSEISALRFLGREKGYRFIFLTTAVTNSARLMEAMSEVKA
Chain of UniProt Q9Y4E8 (Q9Y4E8 whole entry, looked up): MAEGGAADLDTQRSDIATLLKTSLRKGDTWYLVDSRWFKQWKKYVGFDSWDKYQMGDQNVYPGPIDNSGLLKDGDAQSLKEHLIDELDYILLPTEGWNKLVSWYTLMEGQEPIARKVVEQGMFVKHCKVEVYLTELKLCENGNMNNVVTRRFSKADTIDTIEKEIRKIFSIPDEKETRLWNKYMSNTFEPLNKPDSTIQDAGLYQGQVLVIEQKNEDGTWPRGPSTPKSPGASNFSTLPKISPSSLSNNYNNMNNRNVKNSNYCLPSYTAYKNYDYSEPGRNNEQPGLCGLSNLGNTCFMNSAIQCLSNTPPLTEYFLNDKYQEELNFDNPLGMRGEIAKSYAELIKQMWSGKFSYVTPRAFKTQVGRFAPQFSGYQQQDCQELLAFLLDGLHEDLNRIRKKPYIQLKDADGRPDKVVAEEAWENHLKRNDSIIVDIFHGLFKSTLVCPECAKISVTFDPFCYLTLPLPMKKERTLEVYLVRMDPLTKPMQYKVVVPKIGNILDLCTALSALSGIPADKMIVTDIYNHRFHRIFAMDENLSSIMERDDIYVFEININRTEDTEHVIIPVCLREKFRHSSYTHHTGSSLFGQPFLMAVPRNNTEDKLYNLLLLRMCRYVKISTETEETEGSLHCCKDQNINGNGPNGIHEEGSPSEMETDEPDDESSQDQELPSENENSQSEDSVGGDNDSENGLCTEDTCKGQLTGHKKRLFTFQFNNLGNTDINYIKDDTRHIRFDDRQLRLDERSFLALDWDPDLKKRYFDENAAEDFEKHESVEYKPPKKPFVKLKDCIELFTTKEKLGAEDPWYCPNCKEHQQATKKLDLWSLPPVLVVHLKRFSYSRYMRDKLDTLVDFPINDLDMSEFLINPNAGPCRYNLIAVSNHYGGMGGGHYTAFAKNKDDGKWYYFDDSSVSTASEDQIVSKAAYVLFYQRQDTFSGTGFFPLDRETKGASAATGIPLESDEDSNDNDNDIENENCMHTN
Chain of UniProt Q16881 (Q16881 whole entry, looked up): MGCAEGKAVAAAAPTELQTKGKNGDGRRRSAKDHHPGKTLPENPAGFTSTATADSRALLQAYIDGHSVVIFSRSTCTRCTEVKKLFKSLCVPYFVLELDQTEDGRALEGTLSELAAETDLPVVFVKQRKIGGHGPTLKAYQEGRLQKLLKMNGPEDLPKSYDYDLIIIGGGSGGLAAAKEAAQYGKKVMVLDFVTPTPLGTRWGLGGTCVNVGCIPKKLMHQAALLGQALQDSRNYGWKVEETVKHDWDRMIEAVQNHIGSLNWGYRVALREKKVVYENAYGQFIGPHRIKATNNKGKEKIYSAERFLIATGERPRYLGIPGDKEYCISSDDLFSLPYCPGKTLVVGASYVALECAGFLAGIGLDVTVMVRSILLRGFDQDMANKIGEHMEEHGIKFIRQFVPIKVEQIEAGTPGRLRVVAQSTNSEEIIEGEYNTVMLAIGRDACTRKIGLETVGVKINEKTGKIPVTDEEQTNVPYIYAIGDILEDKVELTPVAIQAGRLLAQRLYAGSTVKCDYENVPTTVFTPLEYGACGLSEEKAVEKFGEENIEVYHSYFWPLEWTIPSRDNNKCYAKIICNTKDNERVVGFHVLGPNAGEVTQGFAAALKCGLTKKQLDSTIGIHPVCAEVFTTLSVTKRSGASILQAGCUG
Chain of UniProt Q9BQB6 (Q9BQB6 whole entry, looked up): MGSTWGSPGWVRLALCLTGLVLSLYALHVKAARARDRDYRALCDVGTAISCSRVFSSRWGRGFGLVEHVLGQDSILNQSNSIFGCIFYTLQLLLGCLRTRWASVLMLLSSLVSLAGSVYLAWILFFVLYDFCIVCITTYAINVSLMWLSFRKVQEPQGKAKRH

log2 fold change, inactive:
UXT isoform 2 (UniProt Q9UBK9) 0.022, TMEM128 (UniProt Q5BJH2) -0.004, VWA3B isoform 6 (UniProt Q502W6) 0.057, TMEM164 (UniProt Q5U3C3) -0.095, TXN2 (UniProt Q99757) 0.009, WDR37 isoform 2 (UniProt Q9Y2I8) 0.04, UBA52 (UniProt P62987) 0.044, U2AF1L5 (UniProt P0DN76) -0.127, TRIM44 (UniProt Q96DX7) -0.035, USP15 (UniProt Q9Y4E8) 0.06, UTP3 (UniProt Q9NQZ2) -0.08, TTC33 (UniProt Q6PID6) 0.079, WDR75 (UniProt Q8IWA0) 0.025, UFD1 isoform 1 (UniProt Q92890) -0.011, TXNL4B (UniProt Q9NX01) 0.306, TMEM189-UBE2V1 (UniProt I3L0A0) -0.054, WARS1 (UniProt G3V277) 0.073, UNC119B (UniProt A6NIH7) -0.029, TSEN2 (UniProt Q8NCE0) 0.073, UCHL5 isoform 3 (UniProt Q9Y5K5) 0.048, TMEM184C (UniProt Q9NVA4) 0.055, TMEM106B (UniProt Q9NUM4) -0.039, UBIAD1 (UniProt Q9Y5Z9) 0.023, UBE4A isoform 2 (UniProt Q14139) 0.065, UCHL5 (UniProt Q9Y5K5) 0.024, VPS33B (UniProt Q9H267) 0.088, VPS33A (UniProt Q96AX1) 0.068, VPS18 (UniProt Q9P253) 0.088, VKORC1 (UniProt Q9BQB6) 0.048, TNFRSF8 (UniProt P28908) -0.006, TXNRD1 (UniProt Q16881) 0.024, WDCP (UniProt Q9H6R7) -0.06, TSC2 (UniProt P49815) -0.015, TNPO3 (UniProt Q9Y5L0) 0.019, UBE3B (UniProt Q7Z3V4) -0.057, TMEM179B (UniProt Q7Z7N9) 0.045
